# From PubChem BioAssay
# Rows were chosen to be rich in hits. Some 2.3% of all compounds tested hit in one or more screens of this group.
# AMA1 RON2 block: disrupts binding of P. falciparum AMA1 to RON2; AlphaScreen AMA1-biotinylated RON2 peptide binding; Potency, µM (series often up to 58.2 µM), for the others: top-dose activity change, negative = inhibition, most hits filed as inhibitors; 360,000 compounds, 0.2% hits; AID 720542;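 note: 0% = vehicle wells and -100% = peptide control; nearly all actives have a fitted effect of over 45% in size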
#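 AMA1 (3D7) with his tag at 25 nM final met compounds first, then biotinylated RON2 peptide at 25 nM; detection used donor plus acceptor beads, 10 µg/mL apiece, read by AlphaScreen after 30 min at room temperature.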
# LASV entry inh: inhibitors of Lassa virus binding or cell entry; Lassa virus pseudotype entry inhibition, cell reporter; Potency, µM (doses to about 37.9 µM), inactives show at the top dose activity change, negative = inhibition, actives largely listed as inhibitors; 300,000 compounds, 1.2% hits; calls by dose curve; tested in HEK293 cells; note: nearly all actives have a fitted effect of over 50% in size
# MARV entry inh: Marburg virus entry inhibition; Marburg virus pseudotyped entry inhibition, cell reporter; Potency, µM (series often up to 37.8 µM), inactives show top-dose activity change, negative = inhibition, most hits filed as inhibitors; 300,000 compounds, 1.8% hits; calls by dose curve; tested in HEK293 cells
# AmpC inh no detg: inhibitors of E. coli AmpC beta-lactamase without detergent | P00811 | AmpC nitrocefin hydrolysis, absorbance 480 nm, 0.0001% Triton | Potency, µM (doses to about 57.1 µM), without a hit: at the top dose activity change, negative = inhibition, actives largely listed as inhibitors | 330,000 compounds, 0.52% hits | AID 485341;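 note: plate controls were no compound for no effect and no enzyme for full effect; nearly all actives have a fitted effect of over 20% in size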
# Target sequence (P00811 whole entry, looked up): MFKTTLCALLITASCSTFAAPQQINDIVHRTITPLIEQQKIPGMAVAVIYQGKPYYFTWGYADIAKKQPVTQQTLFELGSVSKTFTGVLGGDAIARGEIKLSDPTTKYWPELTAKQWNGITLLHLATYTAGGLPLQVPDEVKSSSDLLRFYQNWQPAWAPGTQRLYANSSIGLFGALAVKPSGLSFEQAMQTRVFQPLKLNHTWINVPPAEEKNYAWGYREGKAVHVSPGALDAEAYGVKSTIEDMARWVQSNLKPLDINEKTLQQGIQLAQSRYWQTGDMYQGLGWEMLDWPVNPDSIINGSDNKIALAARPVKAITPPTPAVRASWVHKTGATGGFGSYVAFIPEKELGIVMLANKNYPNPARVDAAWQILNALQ
#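 20 mM phosphate pH 7.0 + 0.01% (detergent screen) or 0.0001% Triton X-100; 5.3 nM AmpC reagent; cpd preinc 15 min RT; nitrocefin (800 uM stock) to start; A480 q20 s × 4 min; Activity was normalised to no-enzyme and no-compound control wells.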
# AmpC inh detg: blocks E. coli AmpC beta-lactamase in detergent assay; P00811; AmpC hydrolysis of nitrocefin, absorbance 480 nm, 0.01% Triton; Potency, µM (titrated, usually from 114 µM), without a hit: top-dose activity change, negative = inhibition, most hits filed as inhibitors; 370,000 compounds, 0.041% hits;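 note: 0% = no-compound wells and -100% = no-enzyme wells; nearly all actives have a fitted effect of over 25% in size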
#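 20 mM phosphate pH 7.0 + 0.01% (detergent screen) or 0.0001% Triton X-100; 5.3 nM AmpC reagent; cpd preinc 15 min RT; nitrocefin (800 uM stock) to start; A480 q20 s × 4 min; Activity was normalised to no-enzyme and no-compound control wells.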
# Active calls of the source: *; u = inconclusive; x = no result given; [ ] = another dose, or the depositor's remark. Unless noted, calls come from the whole dose curve; as a rule, active = well fitted curve in the direction sought with a large enough effect; inconclusive = small, poorly fitted or top-dose-only effect, or another doubt; inactive = no such curve, though single readings can be large; an effect the other way counts as inactive or inconclusive. Unless noted, % is set by controls: 0 for no effect and ±100 for the full control effect; potency is the fitted concentration of half-maximal effect.
SMILES,AMA1 RON2 block,LASV entry inh,MARV entry inh,AmpC inh no detg,AmpC inh detg
CCn1c(C(=O)Nc2ccccc2C(=O)OC)cc2sc(Cl)cc21,x,x,8%[46.1 µM],x,8%
Cc1csc(NC(=O)/C=C/c2ccc3c(c2)OCO3)n1,14%,u,4.5µM*,-25%,-3%
O=C(Nc1ccc(Cl)cc1)C1C2CCC3C(CCC21)C3(Cl)Cl (stereo not given),9%,u,-26%,-49%,-8%
COc1ccc(C(=O)/C(=C\c2ccco2)N2C=CC=CC2=C(C#N)C#N)cc1,-5%,u,u,-37%,0%
CCCC(C(=O)NC1CCCC1)N(C(=O)Cn1nnc(-c2ccc(C)o2)n1)C1CCCC1 (stereo not given),-11%,u,26µM*,31%,-11%
COc1ccc(S(=O)(=O)NCCc2csc3nc(-c4ccc(Cl)cc4)nn23)cc1C,x,4%[46.1 µM],x,x,2%
CC(=O)c1ccc(N/N=C(/C(N)=O)C2=NC(C)(C)Cc3ccccc32)cc1,u,2.9µM*,3.3µM*,-2%,-4%
CCN(CC)CCN(Cc1cc2ccc(C)cc2[nH]c1=O)C(=S)Nc1ccccc1C(=O)OC,-6%,u,2µM*,88%,-8%
Cc1ccc(/C=N/NC(=O)CSc2nc3ccccc3c(=O)n2-c2ccccc2)s1,-4%,2%,5%,-32%,u
OC1(CNCc2cn[nH]c2-c2cc3ccccc3o2)CCCCC1,15%,-30%,7.9µM*,-2%,u
CC1=Nc2cc(C(=O)NC3CCCCC3)ccc2Sc2ccc(Cl)cc21,x,4µM*,x,x,1%
Cc1ccc(C)c(OCC(=O)N/N=C/c2ccc(N3CCOCC3)cc2)c1,50%,x,x,x,x
CCc1ccc(C(=O)NNc2ccccc2F)cc1,0%,u,4.5µM*,-11%,-5%
CN1CCN(c2ccc([N+](=O)[O-])c3no[n+]([O-])c23)CC1,-29%,0.32µM*,0.56µM*,-16%,-8%
CC(=O)N1c2ccc(S(=O)(=O)NCC3CCC(C(=O)Nc4cccc(F)c4)CC3)cc2CC1C (stereo not given),x,u,x,x,1%
COc1cccc2c1[C@H](C=Cc1ccccc1)[C@@H]([C@H](O)CO)OC2,x,-31%[14.3 µM],-11%[14.2 µM],x,x
CCOC(=O)CCN1C(=O)[C@@H]2[C@H]3[C@H](O)[C@H](O)CC(=NNC(=O)OCc4ccc(OC)cc4)[C@@H]3CC[C@H]2C1=O,x,u,12%[14.2 µM],x,x
O=C(Nc1ccccc1C(F)(F)F)N1CCC(CN2CCc3ccccc3C2)CC1,x,16%[46.1 µM],x,x,12%
N#CC(c1ccc(F)cc1)c1ccc(C(=O)c2ccc(F)cc2)cc1 (stereo not given),13%,u,u,-28%,-14%
CCOC(=O)CSC1=C(C#N)[C@H](c2ccc(OC)cc2)C2=C(CC(C)(C)CC2=O)N1,x,x,-13%,x,x
COc1ccc2nc(SCC(=O)NC3CCCCC3)[nH]c2c1,-1%,u,u,-19%,-17%
O=c1c2cc(NC(=S)NCCN3CCCCCC3)ccc2nc2n1CCCCC2,4%,u,u,-1%,0%
CC(=O)n1cc(/C=N/NC(=O)c2cccc(O)c2)c2ccccc21,79%,18%,21%,11µM*,-9%
O=C1CCC/C(=N/NC(=O)c2cc(NS(=O)(=O)c3cccs3)cc(NS(=O)(=O)c3cccs3)c2)C1,50%,x,x,11µM*,-4%
Cc1cc(=O)n(CCc2ccccc2)c(O)c1C#N,-13%,u,u,2.5µM*,-3%
SMILES,AMA1 RON2 block,LASV entry inh,MARV entry inh,AmpC inh no detg,AmpC inh detg
Cc1onc(-c2ccccc2)c1C(=O)Nc1cccc(C#N)c1,12%,x,x,11µM*,3%
COC1=C[C@H](C(=O)NCc2ccc(Br)cc2)C(C)C(c2ccccc2)CC1=O (stereo not given in full),x,x,15%[14.2 µM],x,x
Fc1ccc(N2CCN(c3ncnc4nc[nH]c34)CC2)cc1,0%,x,x,20µM*,u
COc1ccc(NC(=O)c2cc(S(=O)(=O)Nc3ccc(OC)cc3)cs2)cc1,-5%,x,x,11µM*,-5%
CC(=O)NC(=C(Cl)Cl)S(=O)(=O)c1ccccc1,-12%,u,10µM*,3%,u
CCc1c(C)sc(NC(=O)C2CC2c2ccccc2)c1C(N)=O (stereo not given),-22%,2.9µM*,3.3µM*,-7%,8%
CCOc1ccccc1-n1nnc(-c2nc(-c3ccccc3C)no2)c1C,x,18%[46.1 µM],x,x,2%
O=C(NCCc1ccccc1)c1cnc2sc(N3CCCCCC3)nn2c1=O,x,30%[46.1 µM],x,x,1%
OC(COc1ccc(CNCCc2ccccc2F)cc1)CN1CCCCC1 (stereo not given),-2%,u,2.3µM*,12%,3%
CCOc1ccc(-c2c(C)nn3c(-c4ccccc4)c(C(=O)NCCOC)cnc23)cc1OCC,x,21%[46.1 µM],x,x,17%
COc1ccc(CCNC(=O)c2ccc(CS(=O)(=O)c3ccc(C)cc3)o2)cc1OC,-16%,u,u,-2%,u
COc1cccc(-n2cn[nH]c2=S)c1,33%,x,x,-13%,1%
CCN(CC)CCCNC(=O)c1ccc2c(c1)N(Cc1c(F)cccc1Cl)C(=O)c1ccccc1S2,x,u,6.3µM*,x,-1%
COc1cc(NC(=O)CCc2c(C)nc3nc(-c4cc(OC)cc(OC)c4)nn3c2C)cc(OC)c1,x,4%[46.1 µM],7%[46.1 µM],x,-9%
CCN(CC)CCCN=Cc1c(O)n(Cc2ccccc2)c(=O)c2ccccc12,-6%,u,u,77%,-7%
CCOc1ccc(CN2CCCC(C(=O)c3ccccc3OC)C2)cc1 (stereo not given),-7%,u,8.9µM*,60%,-10%
Cc1csc(NC(=O)c2ccc(Cn3nc(C)c(Br)c3C)o2)n1,-3%,11µM*,u,26%,-8%
CCN(C(C)=O)c1cnc(C=NNC(N)=S)c2ccccc12,-27%,8.9µM*,u,x,x
Cc1cccc(NCC(=O)N/N=C/c2cccc(Br)c2)c1,-2%,x,x,-26%,1%
CCOc1ccc(OCc2ccc(C(=O)NN=Cc3ccc[nH]3)cc2)cc1,52%,u,0.28µM*,-24%,x
CC(=O)ON=C1C=CC(=C(C#N)c2ccccc2)C=C1,28µM*,x,x,x,x
C[C@]12C=CC(=O)C=C1CC[C@@H]1C2=CC[C@]2(C)[C@@H](C(=O)CN3CCN(c4cc(N5CCCC5)nc(N5CCCC5)n4)CC3)CC[C@@H]12,-14%,-25%,5.6µM*,x,x
O=S(=O)(NCC(c1cccnc1)N1CCN(c2ccccc2F)CC1)c1cccs1 (stereo not given),9%,x,2%,25%,u
COc1ccccc1NC(=S)N(Cc1ccco1)Cc1cc2cc(C)ccc2[nH]c1=O,14%,-12%,4µM*,-16%,-12%
CCCCC(=O)NC(=S)Nc1ccc(S(=O)(=O)N2CCCC2)cc1,-10%,-5%,9%,13µM*,-11%
c1ccc(CN=C2NN=C(c3cc4ccccc4o3)CS2)cc1,0%,u,u,-42%,0%
FC(F)Oc1ccc(NC(=S)NC23CC4CC(CC(C4)C2)C3)cc1,11%,2.5µM*,-29%[46.1 µM],-33%,1%
